SW480 rerep = induces DNA re-replication in SW480 colon adenocarcinoma cells; SW480 DNA re-replication, Hoechst DNA content imaging, 48 h; Potency, µM (series often up to 46.1 µM), most hits filed as activators; 340,000 compounds, 1.8% hits; AID 624297; further: nearly all actives have a fitted effect of over 55% in size
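Image-based read-out: total Hoechst fluorescence of nuclei (405 nm excitation, 500-530 nm emission), with hits raising the fraction of high-intensity nuclei. SW480 colon cells incubated 48 hr with compounds at 37 C.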
MCF10A rereplic = DNA re-replication induction in MCF 10a cells | MCF 10A DNA re-replication, Hoechst nuclear intensity, 48 h | 350,000 compounds, 2.9% hits | Potency, µM (titrated, usually from 46.1 µM), most hits filed as activators; further: nearly all actives have a fitted effect of over 50% in size
HT1080 IDH1KD tx = kills HT-1080 cells with IDH1 knockdown. HT-1080 IDH1 knockdown viability, ATP luminescence, 48 h. Potency, µM (top dose mostly 46.1 µM), most hits filed as cytotoxic. 360,000 compounds, 2% hits. AID 686971
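Cytotoxicity counter-line: IDH1KD HT-1080, 48 h, CellTiter-Glo. Curves classed by r2, magnitude and activity.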
HT1080NT lethal = kills 2HG-producing HT-1080-NT fibrosarcoma cells. 360,000 compounds, 1.6% hits. Potency, µM (titrated, usually from 46.1 µM), hits mostly cytotoxic. HT-1080-NT fibrosarcoma viability, CellTiter-Glo ATP luminescence, 48 h. AID 686970;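 further: NT is the 2HG producing partner of a matched IDH1 knockdown line; nearly all actives have a fitted effect of over 55% in size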
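750 cells/well, RPMI + 5% FBS; 2 h settle, compound pin-transfer, 48 h at 37 degrees C. CellTiter-Glo 10 min RT, luminescence. Normalized to DMSO and media-only wells.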
KB-3-1 cytotox = KB-3-1 parental cell cytotoxicity; Potency, µM (series often up to 46.1 µM), actives largely listed as cytotoxic; KB-3-1 viability, CellTiter-Glo ATP luminescence, 72 h; 400,000 compounds, 1.4% hits; further: nearly all actives have a fitted effect of over 60% in size
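72 h, 37 °C compound treatment of KB-3-1 parental cells; CellTiter-Glo added, 10 min, luminescence read. Data corrected against DMSO-only plates and normalized before curve fitting.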
KB-V1 MDR tox = kills drug-selected multidrug resistant KB-V1 cells; KB-V1 MDR cells viability, CellTiter-Glo, 72 h; Potency, µM (top dose mostly 46.1 µM), hits mostly cytotoxic; 400,000 compounds, 3.4% hits; AID 1347076; further: nearly all actives have a fitted effect of over 60% in size
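KB-V1, DMEM (no phenol red) + 10% FBS; cpd pin-transferred, titration series; 72 h, 37 degrees C; CellTiter-Glo, luminescence. Data normalized, curve-fit.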
A number is an active result; n = inactive; u = inconclusive; x = no result shown. In the library only some 7.9% were active in any assay of this set; here they are far more common. The call rests on the fitted dose curve; in most records, active means well fitted curve in the direction sought with a large enough effect; inconclusive means small, poorly fitted or top-dose-only effect, or another doubt; inactive means no such curve, though single readings can be large; an effect the other way counts as inactive or inconclusive.

SMILES | SW480 rerep | MCF10A rereplic | HT1080 IDH1KD tx | HT1080NT lethal | KB-3-1 cytotox | KB-V1 MDR tox
COc1ccc(OC)c(CN2CCN(C(=O)c3ccc(S(=O)(=O)N4CCCCCC4)cc3)CC2)c1 | x | x | n | n | n | n
Nc1cc(N)cc(N)c1 | x | x | x | x | n | n
CC(=O)NC1=NN(C(C)=O)C(C)(c2ccc(Br)cc2)S1 (stereo not given) | u | u | 18µM | u | n | n
C[C@@H](CCc1ccccc1)NC[C@H](O)c1ccc(O)c(C(N)=O)c1 | n | n | x | x | x | x
COc1ccc(C(=O)Nc2nc(-c3cccs3)cs2)cc1 | n | u | n | n | u | 5.8µM
O=C(NC(=S)Nc1cc(-c2nc3ccccc3[nH]2)ccc1Cl)c1ccc2c(c1)OCO2 | 5.8µM | 3.3µM | u | n | 18µM | 7.3µM
C=CCSc1nc2ccccc2n1C(=O)/C=C/c1cc(OC)c(OC)c(OC)c1 | u | 3.26µM | 2.24µM | 5.01µM | n | u
COc1ccccc1C(CNC(=O)c1cc(S(=O)(=O)N2CCOCC2)ccc1C)N1CCCC1 (stereo not given) | n | n | n | n | n | n
C=C1NN(Cc2ccc(OC)cc2)C(=O)N1c1ccccc1 | x | x | x | x | n | n
COc1ccccc1C(NC(=O)C1CCN(CCOc2ccc(Cl)cc2Cl)CC1)c1ccccn1 (stereo not given) | x | x | 15µM | u | n | n
O=C(N/N=C/c1ccc(O)cc1O)c1ccncc1 | u | n | 7.31µM | u | u | u
CN(C)c1ccc(/C=N/NC(N)=S)cc1[N+](=O)[O-] | n | n | n | n | 15µM | 6.5µM
CCOc1cc(/C=C/C(=O)c2ccc(C)cc2)ccc1OCC(=O)N(C)C | u | 23µM | u | n | u | 15µM
Cc1c(C(=O)N(CC(C)C)c2c(N)n(Cc3ccccc3)c(=O)[nH]c2=O)sc2nc3n(c(=O)c12)CCC3 | n | n | n | n | n | n
CCOC(=O)c1c(NC(=O)CSc2nc3ccccc3s2)sc(C(C)=O)c1C | n | n | n | u | n | 21µM
O=C(CCN1CCC(c2ccccc2)C1)c1cccs1 (stereo not given) | n | n | 3.98µM | u | n | n
Cc1ccc(CSc2nc3ccncc3n2Cc2nc(-c3ccc(Cl)cc3)oc2C)cc1 | x | x | x | x | n | n
COCCNC(=O)c1onc(CCl)c1C(=O)OC | u | n | n | n | n | n
CCN(C(=O)CSc1nnc(-c2cc(OC)c(OC)c(OC)c2)o1)c1ccccc1 | x | x | x | x | n | u
C=Cc1ccc(Cn2c(C(=O)O)c(CNCc3ccc(F)cc3)c3ccc(C)cc32)cc1 | x | x | x | x | 7.3µM | n
COc1ccccc1OCC(=O)N(Cc1nc(-c2ccccc2)no1)C1CCCCC1 | n | n | n | n | u | 16µM
Cc1ccc(CNCC(O)(c2ccccc2)c2ccc(Cl)cc2)cc1 (stereo not given) | u | n | u | 23µM | n | u
COc1cc2nc(CN3CCN(S(=O)(=O)c4ccccc4[N+](=O)[O-])CC3)[nH]c(=O)c2cc1OC | x | x | u | n | n | n
CCc1cccc2c1NC(=O)C21N2CCCC2C(C(=O)c2ccc3ccccc3c2)C12C(=O)Nc1ccccc12 (stereo not given) | u | n | n | n | 16.4µM | u
Cc1ccc2cc3cc(C(=O)NCc4ccco4)oc3nc2c1 | n | n | x | x | 3.5µM | n
SMILES | SW480 rerep | MCF10A rereplic | HT1080 IDH1KD tx | HT1080NT lethal | KB-3-1 cytotox | KB-V1 MDR tox
COc1ccccc1/C=N/NC(=O)c1nnn(-c2nonc2N)c1-c1ccccc1 | n | n | n | n | n | n
O=C(Cc1ccc(F)cc1)c1ccc(O)cc1O | n | n | n | n | n | n
Cc1c2cnccc2c(C)c2c1c1ccccc1n2CCOC(=O)c1ccccc1 | x | x | x | x | n | n
CC1CC1c1ccc(/C=C(\C#N)C(=O)Nc2ccc(Cl)cc2Cl)o1 (stereo not given) | x | 16µM | n | n | n | u
CCOc1ccc(/C=C/c2ccc3ccccc3[n+]2C)cc1OCC | x | x | x | x | u | n
CC(=O)COc1ccc2cc(-c3ccccc3)c(=O)oc2c1 | n | n | n | n | n | n
Cc1ccccc1-c1nnc(SCC(=O)NC2CCCCC2)o1 | n | n | n | n | n | n
CCCCn1c(SCC(N)=O)nc2c(sc3ccccc32)c1=O | n | n | n | 22µM | n | n
Cc1cccc2[nH]c3c(N4CCC5(CC4)OCCO5)ncnc3c12 | u | u | 18.4µM | u | n | u
CCCNS(=O)(=O)c1ccc(CCC(=O)NCc2ccco2)cc1 | n | n | n | n | n | n
Cc1ccc(S(=O)(=O)Nc2ccc3c(c2)nc2n3CCN(Cc3ccccc3)C2)cc1 | n | n | n | n | n | 16µM
OC[C@@H]1CN(Cc2ccc(-c3ccccc3)cc2)C[C@H](n2cnc3c(N4CCOCC4)ncnc32)O1 | x | x | 21µM | 18µM | n | n
CCCS(=O)(=O)c1nc(S(=O)(=O)c2ccc(C)cc2)c(NCCCN2CCCC2=O)s1 | n | n | n | n | n | n
CC(C)(C)c1ccc(/C=N/Nc2nncn2N)cc1 | n | 12µM | u | n | n | n
Cc1cc(=O)oc2c(O)c(O)ccc12 | n | n | u | n | n | u
O=C(/C=C/c1ccc([N+](=O)[O-])cc1)c1ccccc(=O)c1O | 5.8µM | 2.9µM | 5.8µM | 6.5µM | u | 1µM
CCCN(C(=O)c1cc(S(=O)(=O)N2CCN(CC)CC2)ccc1Cl)C1CCS(=O)(=O)C1 (stereo not given) | n | n | n | n | n | n
O=[N+]([O-])c1ccc2[nH]c(=S)sc2c1 | n | u | n | u | u | 11.6µM
CCC(C)NC(=O)c1nn(-c2ccc(C)cc2)c(=O)n(C)c1=O (stereo not given) | x | x | x | x | n | n
O=C(CSc1n[nH]c(-c2cccs2)n1)NCCc1ccccc1 | n | n | n | n | n | n
Cc1ccccc1C(=O)O/N=C(\N)Cc1cccs1 | u | n | 18µM | u | u | n
CC(C)N1CCc2c(sc(NC(=O)c3ccc(S(=O)(=O)N4CCc5ccccc54)cc3)c2C(N)=O)C1 | n | u | 21µM | u | 21µM | u
CCC(Sc1nc2ncccc2o1)C(=O)Nc1ccc(OC)c(OC)c1 (stereo not given) | x | x | x | x | n | n
COc1cc([C@@H]2c3cc4c(cc3[C@@H](O)[C@H]3COC(=O)[C@H]23)OCO4)cc(OC)c1O[Si](C)(C)C(C)(C)C | n | u | u | u | 5.8µM | u
Cc1ccc(OCc2cc(C(=O)N3CCCC(C)C3)no2)cn1 (stereo not given) | x | x | n | n | 20.6µM | u
CCN(CC)S(=O)(=O)c1cccc(C(=O)N/N=C(\C)c2ccc(O)cc2O)c1 | 1.84µM | 3.66µM | 1.46µM | u | n | u
CCc1nn(C(C)C(=O)N2CCN(c3cccc(C(F)(F)F)c3)CC2)c(=O)c2cc3occc3n12 (stereo not given) | x | x | x | x | 13µM | 8.2µM
CCSc1nc2sc3c(c2c(=O)n1-c1ccccc1)CCN(C(C)C)C3 | n | 18µM | n | n | n | n
O=C(CSc1ccc(-c2ccco2)nn1)Nc1ccccc1 | n | n | n | n | n | 18µM
Cc1ccc(NNC(=O)c2ccno2)cc1C | n | n | u | u | 16µM | n

Compound activity from PubChem BioAssay.
